# Screening results from PubChem BioAssay.
# BAZ2B block = inhibitors of human BAZ2B bromodomain. AlphaScreen BAZ2B-H3K14Ac peptide displacement. Q9UIF8. Potency, µM (top dose mostly 114 µM), usual class: inhibitors. hit rate 4.4% among 360,000; note: nearly all actives have a fitted effect of over 60% in size
#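 BAZ2B 50 nM plus b-H3(5-23)K14Ac 50 nM, PBS pH 7.4/0.01% Tween-20, 30 min RT; compound added (max 110 uM), 30 min RT; streptavidin donor/Ni-chelate acceptor beads 10 ug/mL final, 20 min dark; AlphaScreen read.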
# G9a inh = blocks human histone lysine methyltransferase G9a; G9a H3K9 monomethylation, AlphaScreen, 2 h; Potency, µM (series often up to 102 µM), hits mostly inhibitors; hit rate 8.8% among 350,000; note: nearly all actives have a fitted effect of over 75% in size
#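 Compounds were preincubated with 20 nM G9a for 15 min, after which biotinylated H3K9 peptide (500 nM) and SAM (20 uM) started a 2 h room-temperature reaction. Monomethylated product was quantified by antibody-based AlphaScreen chemiluminescence.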
# JMJD2A Tudor = blocks the human JMJD2A Tudor domain | O75164 | AlphaScreen JMJD2A-Tudor / H3K4me3 peptide binding | Potency, µM (top dose mostly 114 µM), hits mostly inhibitors | hit rate 4.4% among 390,000 | AID 504339; note: nearly all actives have a fitted effect of over 50% in size
# Target sequence (O75164 whole entry, looked up, the tested form may be a part): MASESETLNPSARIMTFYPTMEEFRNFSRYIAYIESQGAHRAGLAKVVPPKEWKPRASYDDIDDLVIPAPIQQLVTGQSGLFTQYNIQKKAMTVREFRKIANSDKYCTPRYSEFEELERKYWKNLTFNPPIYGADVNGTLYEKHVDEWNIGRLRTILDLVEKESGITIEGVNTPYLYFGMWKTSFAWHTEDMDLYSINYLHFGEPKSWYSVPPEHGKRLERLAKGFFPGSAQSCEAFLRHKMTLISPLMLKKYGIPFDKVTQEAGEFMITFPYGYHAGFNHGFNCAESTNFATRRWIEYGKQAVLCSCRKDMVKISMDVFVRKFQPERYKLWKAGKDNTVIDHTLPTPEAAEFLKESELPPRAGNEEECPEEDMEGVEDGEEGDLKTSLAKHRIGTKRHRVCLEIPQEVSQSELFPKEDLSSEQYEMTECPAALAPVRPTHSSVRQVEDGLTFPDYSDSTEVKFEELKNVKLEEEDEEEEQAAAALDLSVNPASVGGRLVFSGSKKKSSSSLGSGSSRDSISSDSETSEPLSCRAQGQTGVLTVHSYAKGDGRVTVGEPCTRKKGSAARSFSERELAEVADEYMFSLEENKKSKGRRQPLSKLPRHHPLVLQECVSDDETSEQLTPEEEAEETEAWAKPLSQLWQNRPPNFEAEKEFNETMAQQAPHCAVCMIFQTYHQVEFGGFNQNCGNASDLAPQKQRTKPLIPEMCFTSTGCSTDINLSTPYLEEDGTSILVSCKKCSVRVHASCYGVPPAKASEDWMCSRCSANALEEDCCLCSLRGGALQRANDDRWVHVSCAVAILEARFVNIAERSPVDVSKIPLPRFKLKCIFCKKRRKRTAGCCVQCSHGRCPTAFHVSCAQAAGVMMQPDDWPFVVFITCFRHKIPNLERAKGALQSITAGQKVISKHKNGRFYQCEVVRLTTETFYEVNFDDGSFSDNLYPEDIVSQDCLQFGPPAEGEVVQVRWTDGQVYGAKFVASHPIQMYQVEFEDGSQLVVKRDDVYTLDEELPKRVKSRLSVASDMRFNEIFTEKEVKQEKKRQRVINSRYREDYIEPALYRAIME
# L3MBTL1 block = L3MBTL1 (human) inhibition | Q9Y468 | AlphaScreen L3MBTL1–H3K9me1 peptide binding | Potency, µM (highest dose often 57.1 µM), most hits filed as inhibitors | hit rate 0.66% among 230,000 | AID 485360; note: nearly all actives have a fitted effect of over 60% in size
#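 L3MBTL1 50 nM + b-AHA-H3(1-15)K9me1 75 nM, 30 min RT; compound added, 30 min RT; streptavidin donor/Ni-chelate acceptor beads 10 ug/mL each final, 30 min RT dark; AlphaScreen read.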
# HP1b chromo inh = blocks HP1-beta chromodomain binding to methylated histone tails. P83916. AlphaScreen HP1-beta / biotin-H3K9me3 peptide binding. hit rate 0.56% among 390,000. Potency, µM (top dose mostly 114 µM), actives largely listed as inhibitors; note: nearly all actives have a fitted effect of over 70% in size
#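 AlphaScreen: HP1-beta (50 nM) preformed 30 min with biotin-H3(1-18)K9me3 peptide (50 nM) in PBS pH 7.4, 0.01% Tween-20. Compound added for 30 min at RT, then streptavidin donor/nickel chelate acceptor beads (10 ug/mL) for 30 min.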
# Sfp PPTase inh = Sfp phosphopantetheinyl transferase inhibition; Q9F4F7; Biochemical Sfp PPTase activity, qHTS; Potency, µM, hits mostly inhibitors; hit rate 3.5% among 310,000; AID 1490;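 note: the enzyme is Sfp with the accession as filed and its product quenches rhodamine fluorescence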
#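 Fluorescence-quenching assay with 15 nM Sfp, 5 uM rhodamine-CoA and 12.5 uM BHQ-2-labelled ybbR peptide in pH 7.6 Hepes/MgCl2 buffer. Enzyme was pre-incubated with compound for 15 min at room temperature. Rate was taken from the 30-min fluorescence change (525/598 nm).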
# A number is an active result; n = inactive; u = inconclusive; x = not tested or not shown; [ ] = remark or other dose. Rows were chosen to be rich in hits. Some 12% of all compounds tested hit in one or more screens of this group. Calls come from the whole dose curve; as a rule, active = well fitted curve in the direction sought with a large enough effect; inconclusive = small, poorly fitted or top-dose-only effect, or another doubt; inactive = no such curve, though single readings can be large; an effect the other way counts as inactive or inconclusive.
SMILES,BAZ2B block,G9a inh,JMJD2A Tudor,L3MBTL1 block,HP1b chromo inh,Sfp PPTase inh
Cc1nc2c(C(=O)NCc3ccc(F)cc3)c[nH]n2c(=O)c1Cl,n,50µM,n,n,n,n
CC1CCC(NCCNC(=O)c2ccco2)CC1 (stereo unspecified),n,35.5µM,20µM,x,n,n
O=C(Cc1nc2ccccc2[nH]1)c1ccc([N+](=O)[O-])cc1,n,45µM,n,n,n,16µM
CC1=NN(c2ccc(C(=O)O)c(N)c2)C(=O)C1,40µM,4.5µM,50µM,x,71µM,u
CC(=O)c1c(C)[nH]c(C(=O)CSc2nnc(-c3ccc(Cl)cc3)n2CC2CCCO2)c1C (stereo unspecified),n,50.1µM,79.4µM,x,n,n
COc1cc(/C=C2/C(=O)N(c3ccc([N+](=O)[O-])cc3)N=C2N2CCOCC2)ccc1O,u,n,n[11.4 µM],n,u,n
CC1=NN(c2ccccc2)C(=O)/C1=C/N(C)C,u,x,n,n,n,n
Cc1cccc(N2CCN(C(=O)CCc3c(C)nc4ncnn4c3C)CC2)c1C,n,n,n,x,n,x
CN(C1=C(NC(=O)c2ccc(Cl)cc2)C(=O)c2ccccc2C1=O)c1ccccc1,8.9µM,8.9µM,4.5µM,7.9µM,n,n
Cc1ccc(C2c3c(-c4cc(C)ccc4O)n[nH]c3C(=O)N2Cc2ccco2)cc1 (stereo unspecified),22µM,28µM,u,x,n,x
CC(=O)N1CCCc2cc(S(=O)(=O)NCc3ccc(N(C)C)cc3)ccc21,n,u,n,x,n,x
CC(C)c1nc2sc(C(=O)O)c(N)c2c2c1CCCC2,n,u,n,n,n,56µM
COc1ccc(NC(=O)c2cccnc2)cc1,n,n,n,n,n,n
C[C@H](NC(=O)c1nc[nH]c1C(=O)OCc1ccccc1)c1ccccc1,n,n[0.501 µM],n,n,n,x
O=C(Cc1ccc(S(=O)(=O)N2CCOCC2)s1)Nc1ccc(N2CCOCC2)cc1,x,u,n,n,n,n
O=C(C1=C(O)C(=O)N(Cc2ccco2)C1c1cccc(O)c1)c1ccco1 (stereo unspecified),n,50µM,n,x,n,n
COc1ccc(-c2nc(=S)[nH][nH]2)cc1,n,1.78µM,2.51µM,n,79.4µM,u
CCc1ccc(NC(=O)N2CC(C)Oc3ccc(C)cc32)cc1 (stereo unspecified),n,n,n,x,n,x
CN(C)CCNc1cc(-c2ccncc2)nc2ccccc12,u,22µM,n,n,n,n
CCOC(=O)c1c(NC(=O)CSc2ncnc3ccccc23)sc(C)c1C,n,n,n,n,n,u
CCOC(=O)c1c(C)nc(C)c(C(=O)OCC)c1-c1cccnc1,n,n,n,n,n,n
CCCc1[nH]nc2c1C(c1ccc(OC)c(CSC3=NCCS3)c1)C(C#N)=C(N)O2 (stereo unspecified),n,n[12.7 µM],u,n,n,79µM
COc1ccc(NS(=O)(=O)c2cc(NC(=O)CCNC(C)=O)ccc2N2CCCCC2)cc1,n,n[2.33 µM],n,n,n,x
O=C1NN(c2ccc(Cl)c(Cl)c2)C(=O)/C1=C/c1ccc(-c2ccccc2C(=O)O)o1,39.8µM,39.8µM,u,x,u,n
CCOc1cccc(C2C(C(=O)c3ccco3)=C(O)C(=O)N2Cc2ccncc2)c1 (stereo unspecified),n,35µM,u,n,n,n
SMILES,BAZ2B block,G9a inh,JMJD2A Tudor,L3MBTL1 block,HP1b chromo inh,Sfp PPTase inh
Cc1cc(C)c(C(=O)N2CCCC(CNS(=O)(=O)c3cccs3)C2)o1 (stereo unspecified),n,n,n,x,n,n
CC(=O)Nc1nc(CC(C)C)cc(-c2ccccc2)c1C#N,n,x,n,n,n,n
CCN(CC)c1ccc(NC(=O)CSc2ccsc2[N+](=O)[O-])c(C)c1,31.6µM,u,22.4µM,u,u,n
Cc1cc(OCCN2CCOCC2)ccc1Cl,u,10µM,n,n,u,n
O=C1Nc2ccc(Br)cc2/C1=N\N=C\C1=C(N2CCOCC2)C(=C/c2ccccc2)/CC1,x,x,3.16µM,x,5.01µM,x
CC(NS(=O)(=O)OCC(Cl)(Cl)Cl)c1ccc(C(C)(C)C)cc1 (stereo unspecified),n,n,n,n,n,n
OC(CNCC1CCCO1)Cn1c2ccc(Cl)cc2c2cc(Cl)ccc21 (stereo unspecified),n,n[2.33 µM],n,n,n,50µM
CCc1nn2c(=O)cc(COC(=O)c3ccco3)nc2s1,n,n,n,x,n,x
CC1(NC(=O)CCc2nc3sc4c(c3c(=O)[nH]2)CCCC4)CCS(=O)(=O)C1 (stereo unspecified),79µM,50µM,u,u,n,x
CC(C)C(=O)NNC(=O)CN1CCN(c2nc(-c3ccccc3)cs2)CC1,n,n,n,n,n,n
CCOC(=O)C1CCCN(C(=O)Cc2ccc(Cl)cc2)C1 (stereo unspecified),n,n,n,x,n,n
COc1ccc(CN2CCN(S(=O)(=O)c3ccccc3)CC2)c(OC)c1OC,x,x,22µM,x,u,x
O=C(CCN1CCN(c2ccccc2)CC1)N/N=C/c1ccc(O)c(O)c1O,8.9µM,8.9µM,40µM,5.6µM,28µM,8.9µM
CCCOc1ccccc1C(=O)N1CCNC(=O)C1CC(=O)OC(C)C (stereo unspecified),n,x,n,n,n,n
CC(=O)N1CCc2cc(S(=O)(=O)NCCCN3CCC(C)CC3)ccc21,n,n,n,x,n,n
Cc1onc(-c2c(Cl)cccc2Cl)c1C(=O)NNc1ccccc1,u,x,79µM,n,n,n
COC(=O)COc1ccc(S(=O)(=O)Nc2cc(OC)ccc2OC)cc1,n,n[2.33 µM],x,n,x,n
Cc1ccc(SCC(=O)OCC(=O)NC(C)c2ccc(F)cc2)cc1 (stereo unspecified),n,n[12.7 µM],n,n,n,x
Cc1cc(NC(=O)C(C)SCC(=O)N(C)CC(=O)Nc2ccccc2C(F)(F)F)no1 (stereo unspecified),n,n,n,n,n,x
CNC(=O)c1sc2ncccc2c1-n1cccc1,n,n,n,x,n,x
Cc1cccc(OC(C)C(=O)N2CCC(c3nc4ccccc4o3)CC2)c1C (stereo unspecified),n,n,n,x,n,x
COC(=O)Cc1c[nH]c2cccc(OCC(O)CN(Cc3ccc([N+](=O)[O-])cc3)C(C)(C)C)c12 (stereo unspecified),71µM,x,u,n,u,n
CCOC(=O)c1sc(NC(=O)c2ccccc2)cc1C,n,n,n,x,n,n
CN(C)CCN(C(=O)c1ccc(S(=O)(=O)N(C)C)cc1)c1nc2cc3c(cc2s1)OCCO3,x,56µM,n,x,n,n
Cc1ccc(S(=O)(=O)Nc2nc3ccc(S(C)(=O)=O)cc3s2)cc1,n,u,n,x,n,n
Cc1cc2nccc(-c3ccco3)n2n1,n,n,n,n,n,n
